This is a sample that favours compounds with a hit; in the whole collection about 7.3% have one here.
FMDV inh: foot and mouth disease virus antiviral activity; 410,000 tested, 1.2% active; Potency, µM (doses to about 57.9 µM), for inactives: top-dose activity change, negative = inhibition, actives largely listed as inhibitors; AID 1159524; FMDV antiviral cell-based qHTS; calls by dose curve; tested in HEK293T cells; further: read-out not given here; potency means the concentration at half of the fitted maximal effect; nearly all actives have a fitted effect of over 45% in size
VACV Venus inh: inhibitors of vaccinia virus (Venus reporter) | Vaccinia virus Venus reporter expression, fluorescence | Potency, µM (highest dose often 36.5 µM), without a hit: at the top dose activity change, negative = inhibition, actives largely listed as inhibitors | AID 720580 | 330,000 tested, 0.46% active; calls by dose curve; tested in A549 cells; further: potency means the concentration at half of the fitted maximal effect; nearly all actives have a fitted effect of over 30% in size
HCV inhibitor: HCV inhibition; Potency, µM (series often up to 41.8 µM), without a hit: at the top dose activity change, negative = inhibition, hits mostly inhibitors; 340,000 tested, 3.4% active; AID 651820; Huh7.5.1 HCVcc-Cre infection, luciferase reporter, 44 h; active means well fitted inhibition curve with a large enough effect; inconclusive means small, poorly fitted or top-dose-only effect, or another doubt; inactive means no such curve, though single readings can be large or run the other way; further: potency means the concentration at half of the fitted maximal effect
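Infectious HCVcc-Cre (~0.5 moi) was added to cells just after compound, with cells seeded 4 h earlier at 1,000 per well. Luciferase activity after 44 h culture reported infection; substrate was incubated 15 min at room temperature before reading.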
HCMV antiviral: inhibitors of human cytomegalovirus; 410,000 tested, 4.5% active; HFF cells, HCMV-luciferase reporter, 72 h; stronger effect = lower value; activity change, negative = inhibition, % at 57.5 µM; AID 1259415; in the data active means activity change below about -60%; inconclusive means no clear call, values can overlap the other calls; inactive means above about -39%
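Inhibition of viral replication was scored as loss of reporter luminescence in HFFs infected with HCMV-luciferase (MOI 1 PFU/cell) for 72 h; compounds tested at 2 doses, normalized to buffer and Salinomycin controls.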
Vaccinia mCherry: inhibitors of vaccinia virus infection (mCherry reporter signal). Vaccinia virus mCherry reporter infection, fluorescence. Potency, µM (highest dose often 36.5 µM), inactives show at the highest dose activity change, negative = inhibition, usual class: inhibitors. 310,000 tested, 0.63% active. AID 720579; calls by dose curve; tested in A549 cells; further: potency means the concentration at half of the fitted maximal effect; nearly all actives have a fitted effect of over 35% in size
* marks the source's active call; other numbers are inactive results; i = inactive; ? = inconclusive; · = no result shown; + = active, no number; [ ] = another dose, or the depositor's remark. On the % scale 0 is the no-effect control and ±100 the full control effect.

SMILES	FMDV inh	VACV Venus inh	HCV inhibitor	HCMV antiviral	Vaccinia mCherry
O=c1cc(C(F)(F)F)[nH]c2ccc(OC(F)(F)F)cc12	?	?	?	-94.6*	?
CCc1ccc(C(C)NC(=S)NC2CCCCC2)cc1 (stereo unspecified)	-11.4%	·	?	·	·
Cc1ccc(-c2nn(-c3cccc([N+](=O)[O-])c3)c3c2cnc2ccc(F)cc23)cc1	14.5%	-3.1%	·	5.7	?
CCCc1cc(=O)[nH]c(SCC(=O)c2cc(C)n(CCOC)c2C)n1	11.0%	·	1.7%	48.4	·
CCOc1ccc(CNc2nc3nc(C)c(Cc4ccccc4)c(=O)n3[nH]2)cc1	-8.8%	-10.5%	·	3.7	-0.4%
O=C(Nc1cccc2ccccc12)c1cnsn1	-0.5%	·	8.7%	-64.2*	·
COc1ccc(CCn2c(C)cc(C(=O)CSc3nnc(N)s3)c2C)cc1	28.2µM*	-28.0%	-26.7%	·	-27.6%
CC(=O)Nc1ccc(S(=O)(=O)Nc2nccc(/C=C/c3ccc(Cl)cc3)n2)cc1	-21.3%	-11.9%	6.4%	-73.1*	-16.6%
COc1cc(=O)n2c(c1C(=O)NC(C)c1ccco1)CCN(C(=O)c1ccnc(Cl)c1)CC2 (stereo unspecified)	-5.2%	-7.9%	·	·	-11.9%
Cc1ccc(CN2CC=CCS2(=O)=O)cc1	·	·	·	-13.4	·
N#Cc1nc(NCC(F)F)nc(Nc2cc(F)cc(F)c2)n1	11.2µM*	·	·	-37.8	·
CCOC(=O)c1nnc(-c2cccs2)nc1Oc1ccccc1C(=O)OC	?	-6.1%	17.1%	103.0	-14.4%
COc1ccc(C(=O)C[n+]2cccc3cc(Cl)ccc32)cc1	·	78.9%	·	·	-8.8%
CCOc1cccc2sc(=NC(=O)c3ccco3)n(CC(=O)OC)c12	0.0%	-7.6%	11.2µM*	0.0	i
COc1cc(-c2nc(-c3ccc(NC(=O)c4ccc5c(c4)OCO5)cc3)no2)cc(OC)c1OC	-23.5%	-14.7%	?	60.2	-17.7%
COc1ccc2nc(N/C(N)=N/C(=S)Nc3c(C)cccc3C)nc(C)c2c1	21.9%	·	?	-71.4*	·
CCn1c(C(=O)NCc2ccc(OC(C)C)cc2)cc2oc3ccccc3c21	-14.8%	5.7%	·	-79.0*	-9.3%
COc1cc(C2c3cc4c(cc3C(O)[C@H]3COC(=O)C23)OCO4)cc(OC)c1OC (stereo partly specified)	0.0%	-20.2%	·	·	-18.1%
CN(Cc1ccccc1)C1=CC(=[N+]2CCCCC2)CC(C)(C)C1	?	-21.2%[7.34 µM]	2.82µM*	-77.0*	i[7.34 µM]
Cc1cc(-c2ccc(C)c(S(=O)(=O)NCCc3ccco3)c2)on1	43.3%	·	-10.4%	1.9	·
COc1cc(NC(=O)CNc2cccc(S(=O)(=O)N3CCCC3)c2)cc(OC)c1	-27.6%	·	?	-8.0	·
COc1ccc(CN(C)c2ccc(-c3nc(-c4ccc(OC)c(OC)c4)no3)cc2[N+](=O)[O-])cc1	-12.2%	-4.5%	·	3.8	-3.4%
CC(=O)N1CCN(C(=O)c2ccc3c(c2)S(=O)(=O)c2ccccc2C3=O)CC1	-3.2%	-7.4%	13.0%	·	?
O=C(C1CCN(Cc2ccccc2O)CC1)N1CCN(Cc2ccc3c(c2)OCO3)CC1	-21.4%	-4.9%	?	-64.6*	i
Cc1sc2ncnc(N3CCC(C(=O)Nc4ccc(OC(F)F)c(Cl)c4)CC3)c2c1C	?	·	20µM*	-1.6	·
SMILES	FMDV inh	VACV Venus inh	HCV inhibitor	HCMV antiviral	Vaccinia mCherry
COc1ccc(N/C=C/C(=O)c2ccc(Cl)cc2)cc1	-10.4%	-14.8%	0.6%	97.0	i
CNC(=O)c1cccc(-n2c(C)nc3cccnc32)c1C	-3.0%	8.3%	·	+	-5.5%
Cc1ccc(Cl)cc1N1CCN(C(=O)C2CCN(S(=O)(=O)c3cccnc3)CC2)CC1	15.8µM*	?	?	-30.3	?
CCOC(=O)CSc1nc2ccccc2c(=O)n1CC1COc2ccccc2O1 (stereo unspecified)	-7.1%	·	2.51µM*	-8.2	·
c1coc(-c2nc3c4c5c(sc4ncn3n2)CCCC5)c1	18.4%	·	?	-20.5	·
COC(=O)c1cc2c(ccn2-c2ccc(F)cc2)n1Cc1ccc(OC)cc1	18.7%	-9.3%	?	27.5	-14.3%
CC(C)Cn1c(N)c(C(=O)COC(=O)c2ccc(Br)cc2)c(=O)n(C)c1=O	31.6µM*	·	?	-30.2	·
CC(c1nc2ccccc2n1Cc1ccccc1)N1CCCCC1 (stereo unspecified)	?	0.0%	9.7%	-66.8*	i
COc1ccc(CC(=O)N2CC3ON=C(c4c(F)cccc4Cl)C3C2)cc1 (stereo unspecified)	·	·	·	52.5	·

Compound activity: PubChem BioAssay, National Center for Advancing Translational Sciences (NCATS)
